KinaseGlo FLuc – Kinase-Glo luciferase inhibition (counter-screen) | Q27757 | Kinase-Glo luciferase, ATP luminescence, 8 min | Potency, µM (top dose mostly 38.3 µM), actives largely listed as inhibitors | 200,000 tested, 0.28% active | AID 1379; further: nearly all actives have a fitted effect of over 60% in size
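Substrate mix (final 50 mM imidazole pH 7.2, 50 mM KCl, 7 mM MgCl2, 10 uM ATP, 0.01% Tween 20, 0.05% BSA) plus pin-tool compound, then Kinase-Glo detection mix; 8 min ambient, luminescence read.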
FLuc modulator – firefly luciferase modulation, counter-screen for miR-21 project; P08659; 360,000 tested, 6.9% active; purified FLuc, Km substrates, luminescence inhibition; Potency, µM (series often up to 57.5 µM), actives largely listed as inhibitors; further: nearly all actives have a fitted effect of over 55% in size
Target sequence (P08659 whole entry, looked up): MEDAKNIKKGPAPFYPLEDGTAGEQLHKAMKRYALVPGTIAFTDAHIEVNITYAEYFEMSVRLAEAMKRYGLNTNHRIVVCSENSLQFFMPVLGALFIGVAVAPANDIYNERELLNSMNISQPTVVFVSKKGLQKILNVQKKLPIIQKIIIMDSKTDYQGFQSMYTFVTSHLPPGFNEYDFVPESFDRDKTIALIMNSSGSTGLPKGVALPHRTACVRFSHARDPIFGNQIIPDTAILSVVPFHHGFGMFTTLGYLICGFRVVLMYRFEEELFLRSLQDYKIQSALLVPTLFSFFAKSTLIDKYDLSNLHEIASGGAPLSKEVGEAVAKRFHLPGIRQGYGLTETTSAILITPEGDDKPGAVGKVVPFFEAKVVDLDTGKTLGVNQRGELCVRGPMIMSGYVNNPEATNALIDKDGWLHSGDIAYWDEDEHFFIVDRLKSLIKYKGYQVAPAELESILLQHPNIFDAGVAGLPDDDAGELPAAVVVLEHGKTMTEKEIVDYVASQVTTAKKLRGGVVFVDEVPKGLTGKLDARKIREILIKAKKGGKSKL
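Purified P. pyralis luciferase (10nM final) with 10uM D-luciferin and 10uM ATP (Km levels) in 50mM Tris acetate pH 7.5, 10mM Mg acetate, 0.01% Tween-20, 0.05% BSA; qHTS 6-point titration, ~60 µM downward; luminescence read.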
SMN2 splice enh – SMN2 splice variant enhancement | HEK293 SMN2-luciferase splicing reporter, luminescence, 30-36 h | Potency, µM (doses to about 46.1 µM), actives largely listed as activators | 210,000 tested, 2.8% active | AID 1458; further: nearly all actives have a fitted effect of over 55% in size
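HEK293 cells carry an SMN2 minigene-luciferase reporter in which exon 7 inclusion puts luciferase in frame. Cells were seeded at 2000 cells/well, attached for 10-12 hours, then exposed to compounds for 30-36 hours at 37C before ONE-Glo luminescence.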
NPC1 promoter act – NPC1 promoter activation; Potency, µM (doses to about 9.22 µM), most hits filed as activators; 320,000 tested, 2.4% active; Huh7 NPC1 promoter luciferase reporter, 24 h; further: nearly all actives have a fitted effect of over 60% in size
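In 1536-well qHTS, Huh7 cells harboring an NPC1 promoter–luciferase construct received compound for 24 h; activation was quantified by luminescence following luciferase reagent addition.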
Rab9 promoter act – activators of Rab9 promoter | 320,000 tested, 2.8% active | Potency, µM (titrated, usually from 9.22 µM), usual class: activators | Huh7 Rab9 promoter-luciferase reporter, luminescence, 24 h | AID 485297; further: nearly all actives have a fitted effect of over 60% in size
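Luminescence read-out: Huh7 cells stably expressing Rab9-luciferase, treated 24 h with compound at 37 °C, then lysed with luciferase reagent for 10 min at ambient before reading.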
ELG1 genotoxic – induces genotoxicity in HEK293T cells with luciferase-tagged ELG1; HEK293T ELG1-luciferase reporter, luminescence, 16 h; Potency, µM (highest dose often 46 µM), hits mostly activators; 330,000 tested, 1.3% active; further: nearly all actives have a fitted effect of over 60% in size
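Screening used a luciferase reporter fused to human ELG1 in HEK293T cells. Luminescence was read on a CCD plate imager after 16 hr exposure and 30 min ONE-Glo incubation.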
Of the large screens only hits and unclear results are named; the others gave an inactive call. Sampled rows, rich in hits. Any-hit rate of the full collection: about 7.3%. The call rests on the fitted dose curve; in most records, active means well fitted curve in the direction sought with a large enough effect; inconclusive means small, poorly fitted or top-dose-only effect, or another doubt; inactive means no such curve, though single readings can be large; an effect the other way counts as inactive or inconclusive.

COc1ccc(C(=O)NC2CCN(CC(=O)NC3CCCCC3)CC2)cc1	none (no result: KinaseGlo FLuc, SMN2 splice enh)
O=C(O)c1cc(-c2ccco2)nc2ccc(Br)cc12	FLuc modulator 19µM
Cc1ccc(SCCN2CCN(CCc3ccccc3)CCC2=O)cc1	none (no result: KinaseGlo FLuc, SMN2 splice enh)
CC(C)Oc1ccc(Br)cc1C(=O)N/N=C/c1c[nH]c2ccccc12	none (no result: KinaseGlo FLuc, SMN2 splice enh)
COc1cccc(Cc2nc3ccccc3nc2SCC(=O)NCCc2ccccc2)c1	none (no result: KinaseGlo FLuc, SMN2 splice enh, NPC1 promoter act, Rab9 promoter act, ELG1 genotoxic)
CCN(CC)c1ccc(NC(=O)Cn2cc3c(n2)CCCC3)c(C)c1	none (no result: KinaseGlo FLuc, NPC1 promoter act, Rab9 promoter act, ELG1 genotoxic)
Cc1cccc(/C=N/NC(=O)c2ccccc2OCc2cccc(Br)c2)n1	FLuc modulator 19µM (no result: KinaseGlo FLuc, SMN2 splice enh)
Cc1cc2c(s1)c(C#N)c(C(=O)NCc1ccccc1F)n2C	none (no result: KinaseGlo FLuc, SMN2 splice enh, ELG1 genotoxic)
COc1ccc(OC)c(S(=O)(=O)NCCc2csc3nc(-c4ccccc4)nn23)c1	none (no result: KinaseGlo FLuc, SMN2 splice enh, NPC1 promoter act, Rab9 promoter act, ELG1 genotoxic)
O=C(COc1ccc(Br)cc1)Nc1ccc(C(=O)OC2CCCCC2)cc1	none (no result: KinaseGlo FLuc, NPC1 promoter act, Rab9 promoter act, ELG1 genotoxic)
Cc1ccc(OCCSc2ncnc3nc[nH]c23)cc1	FLuc modulator 13µM, NPC1 promoter act inconclusive, Rab9 promoter act 2.5µM, ELG1 genotoxic 9.2µM
Cc1cc(N(C)/N=C/c2ccccc2)nc(-c2ccccc2O)n1	none (no result: SMN2 splice enh)
Cc1ccc(NC(=O)Nc2cn(C)c(=O)c3ccccc23)c(Cl)c1	none (no result: KinaseGlo FLuc, SMN2 splice enh, NPC1 promoter act, Rab9 promoter act, ELG1 genotoxic)
Cc1cccc(-c2noc(Cc3ccccc3)n2)c1	FLuc modulator inconclusive, SMN2 splice enh inconclusive, NPC1 promoter act inconclusive, Rab9 promoter act inconclusive, ELG1 genotoxic inconclusive
Cc1nccc2[nH]c(=O)c(C(=O)NC3CCCCC3C)cc12 (stereo not drawn)	SMN2 splice enh 13µM
COc1ccc(O)c(-c2cc(-c3cccc(Br)c3)n[nH]2)c1	FLuc modulator 19µM, NPC1 promoter act inconclusive, Rab9 promoter act inconclusive, ELG1 genotoxic 20.6µM
CSc1cccc(NC(=S)N2CCC(c3ccccc3)C2)c1 (stereo not drawn)	FLuc modulator 15µM (no result: KinaseGlo FLuc, SMN2 splice enh)
Cn1cnnc1SCc1nc(N)nc(Nc2ccccc2)n1	FLuc modulator inconclusive, NPC1 promoter act inconclusive, Rab9 promoter act inconclusive, ELG1 genotoxic inconclusive
COC(=O)[C@H](Cc1ccccc1)NC(=O)O[C@@H]1C(=O)c2ccc(OC)cc2O[C@H]1c1cccc(C(F)(F)F)c1	none (no result: FLuc modulator, NPC1 promoter act, Rab9 promoter act, ELG1 genotoxic)
COc1ccc(C(=O)Nc2cccc(-c3nnc(-c4ccco4)o3)c2)cc1	FLuc modulator 19µM
CCCc1ccc(/C=C2\C(=O)c3ccccc3C(O)=C2C(=O)OCC)cc1	FLuc modulator 3.38µM, SMN2 splice enh 10µM, ELG1 genotoxic inconclusive
COc1ccc(Nc2nc(N)c([N+](=O)[O-])c(NCCO)n2)cc1	FLuc modulator inconclusive (no result: KinaseGlo FLuc, SMN2 splice enh)
Cc1ccc(-c2cc(C(=O)NC3=NCCS3)c3ccccc3n2)cc1C	FLuc modulator 0.85µM, SMN2 splice enh 14µM
CN(C(=O)C1CCOC1)c1nnc(-c2ccncc2)s1 (stereo not drawn)	SMN2 splice enh inconclusive
Cc1nc2ccc(NC(=O)CCS(=O)(=O)c3ccccc3)cc2s1	FLuc modulator inconclusive, SMN2 splice enh 16µM
CCCc1ccc(OCC(=O)Nc2cc(S(=O)(=O)CC)ccc2O)cc1	FLuc modulator 27µM (no result: SMN2 splice enh)
Cc1cc(N/N=C/c2ccc(O)cc2O)c2ccccc2n1	none (no result: KinaseGlo FLuc, SMN2 splice enh)
CCOc1ccc(-c2ccc(CO)o2)cc1N	FLuc modulator 15µM (no result: KinaseGlo FLuc, SMN2 splice enh, NPC1 promoter act, Rab9 promoter act, ELG1 genotoxic)
CC(=O)O[C@@H]1C(CO[Si](C)(C)C(C)(C)C)=C(Br)C(=O)[C@@H]2O[C@]12C	none (no result: FLuc modulator, NPC1 promoter act, Rab9 promoter act, ELG1 genotoxic)
CCOC(=O)c1cc2c(=O)n3ccccc3nc2n(Cc2ccco2)c1=NC(=O)c1cccc(F)c1	none (no result: KinaseGlo FLuc, NPC1 promoter act, Rab9 promoter act, ELG1 genotoxic)
O=C(CCCN1C(=O)/C(=C/c2ccccc2Cl)SC1=S)NNC(=O)c1ccccc1Cl	FLuc modulator 7.57µM
O=[N+]([O-])c1cccc(-c2nc(-c3ccccn3)no2)c1	FLuc modulator 4.78µM, NPC1 promoter act 0.708µM, Rab9 promoter act 0.398µM, ELG1 genotoxic inconclusive (no result: KinaseGlo FLuc, SMN2 splice enh)
Cc1c(C(=O)N(C)C)sc2c1c(=O)n(-c1ccc(Cl)cc1)c(=O)n2CC(=O)C(C)(C)C	none (no result: KinaseGlo FLuc, SMN2 splice enh, NPC1 promoter act, Rab9 promoter act, ELG1 genotoxic)
COc1ccccc1N1CCN(C(=O)Cn2c(=O)nc(-c3ccccc3)c3cc(Cl)ccc32)CC1	none (no result: KinaseGlo FLuc, SMN2 splice enh, NPC1 promoter act, Rab9 promoter act, ELG1 genotoxic)
O=C(CCN1C(=O)/C(=C/c2ccccc2Cl)SC1=S)N1CCCC1	FLuc modulator 26.9µM (no result: KinaseGlo FLuc, SMN2 splice enh)
O=C(CCN1C(=O)/C(=C/c2ccccc2)SC1=S)Nc1cccnc1	none (no result: KinaseGlo FLuc, SMN2 splice enh)
CCOc1ccc(NC(=O)CC2C(=O)N(c3ccc(F)cc3)C(=O)N2CCc2sccc2C)cc1 (stereo not drawn)	none (no result: KinaseGlo FLuc, NPC1 promoter act, Rab9 promoter act, ELG1 genotoxic)
COc1cc(-c2nc(-c3cccnc3)no2)cc(OC)c1OC	none
Cc1ccc(N=C2NC(=O)CS2)cc1	none
COc1cc(C(=O)Nc2nc3ccccc3[nH]2)cc(OC)c1OC	FLuc modulator inconclusive
CN(C(=O)C1CCC(=O)N(Cc2cccc(F)c2)C1)C1CCCCC1 (stereo not drawn)	FLuc modulator 17µM, NPC1 promoter act 3.2µM, Rab9 promoter act 2.5µM, ELG1 genotoxic inconclusive (no result: KinaseGlo FLuc, SMN2 splice enh)
COc1cccc(-c2nc(-c3ccccc3)no2)c1	FLuc modulator inconclusive, SMN2 splice enh 11.2µM, NPC1 promoter act inconclusive, Rab9 promoter act inconclusive, ELG1 genotoxic inconclusive
CCOC(=O)N1CCC(NC(=O)c2ccc3c(c2)N(Cc2ccc(F)cc2)C(=O)c2ccccc2S3(=O)=O)CC1	none (no result: KinaseGlo FLuc, NPC1 promoter act, Rab9 promoter act, ELG1 genotoxic)
COCCn1c(C)cc(C(=O)CSc2nnc(C)s2)c1C	KinaseGlo FLuc 10µM, FLuc modulator 1.69µM (no result: NPC1 promoter act, Rab9 promoter act, ELG1 genotoxic)

Assay outcomes deposited in PubChem by National Center for Advancing Translational Sciences (NCATS).
